Sampled rows, rich in hits. Any-hit rate of the full collection: about 0.33%.
FXIa inh: blocks human coagulation factor XIa activity; inhibition, % at 10 µM; purified human FXIa, fluorogenic AMC substrate cleavage; AID 687; 33,000 tested, 0.3% active;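 active means inhibition above 40% in the primary screen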
FXIIa inh: blocks human coagulation factor XIIa activity; P00748; AID 701; inhibition, % at 10 µM; purified human FXIIa, AMC substrate fluorescence, 2 h; 33,000 tested, 0.2% active; in the data active means inhibition above about 30%
Of the large screens only hits and unclear results are named; the others gave an inactive call.

O=c1cccc2n1CC1CC2CN(S(=O)(=O)c2ccccc2)C1 (centres undefined)	FXIa inh 42
COc1ccc2c(c1OC)C(=O)OC2c1c(O)n(Cc2ccc(F)cc2)c(=O)[nH]c1=O (centres undefined)	none
O=C(Nc1ccc(F)cc1)N1CC2CC(C1)c1cccc(=O)n1C2 (centres undefined)	none

Compound activity: PubChem, PCMD
